The values that follow come from PubChem BioAssay (NCATS).

Results filed as inconclusive are left out. Values without a mark were called inactive. Activity calls are given as the source filed them. Calls come from the whole dose curve; as a rule, active = well fitted cell-killing curve with a large enough effect; inconclusive = small, poorly fitted or top-dose-only effect, or effect the other way; inactive = flat fitted curve, though single readings scatter.
% is set by controls: 0 for no effect and ±100 for the full control effect; potency is the fitted concentration of half-maximal effect.

The experiment has as its system CAOV3. Kind of experiment: Primary qHTS to identify gynecologic anti-cancer compounds using libraries of approved drugs and bioactive compounds (AID 1345084). Note: nearly all actives have a fitted effect of over 55% in size. Conditions: Gynecologic cancer cell panel viability, ATPlite luminescence, 48 h; series mostly up to 57.5 µM; activity change, negative = cytotoxicity: at the top concentration. A digest of the protocol: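 Cells, 1,000 per well, plated 16 h, then exposed 48 h at 37 C to compounds. Viability by ATPlite luminescence after 15 min at room temperature.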
A general note: In qHTS, concentration-response curves come from the screen itself.
For the compound `CS(=O)(=O)OCCCCOS(C)(=O)=O`, the “activity change, negative = cytotoxicity” value is 5.72%. As for `COc1cc(Nc2c(C#N)cnc3cc(OCCCN4CCN(C)CC4)c(OC)cc23)c(Cl)cc1Cl`, the Potency was 6.31 µM (active).

On to `CC(C)c1ccc2oc3nc(N)c(C(=O)O)cc3c(=O)c2c1`, for which the Potency was 6.31 µM (active). On to `c1ccc2[nH]c(-c3cscn3)nc2c1`, for which the “activity change, negative = cytotoxicity” value was -4.25%.

On to `CN(C)C(=O)COC(=O)Cc1ccc(OC(=O)c2ccc(N=C(N)N)cc2)cc1`, for which the “activity change, negative = cytotoxicity” value was 6.36%.

`Cc1cc2c(s1)Nc1ccccc1N=C2N1CCN(C)CC1`: the Potency result is “inactive”. Still for that read-out and setting: for `Cc1cc(C2CCCCC2)n(O)c(=O)c1` the value was 15.8 µM (active). Regarding `CC1=C(C)C(=O)C(C(CCCCCC(=O)O)c2ccccc2)=C(C)C1=O` (configuration not stated), the “activity change, negative = cytotoxicity” value was -6.06%.

On to `CC(=O)NC[C@H]1CN(c2ccc(N3CCOCC3)c(F)c2)C(=O)O1`, for which the “activity change, negative = cytotoxicity” value is 9.18%. Consider `NNc1nncc2ccccc12`, for which the “activity change, negative = cytotoxicity” value was 5.67% [at 25.3 µM]. For `CC(S)C(=O)NCC(=O)O` (configuration not stated), the “activity change, negative = cytotoxicity” value is -4.98%. As to `Cc1ccc(Nc2nccc(N(C)c3ccc4c(C)n(C)nc4c3)n2)cc1S(N)(=O)=O`, the Potency entry is “inactive”. For the compound `Cc1c(C(=O)NN2CCCCC2)nn(-c2ccc(Cl)cc2Cl)c1-c1ccc(Cl)cc1`, the “activity change, negative = cytotoxicity” value is 15%. Regarding `CCCc1cc(=O)[nH]c(=S)[nH]1`, the “activity change, negative = cytotoxicity” value was 29.4%. Turning to `Clc1ccc(C(Cn2ccnc2)OCc2ccc(Sc3ccccc3)cc2)c(Cl)c1` (configuration not stated), the “activity change, negative = cytotoxicity” value is 1.79%. Consider `COCCCOc1ccnc(CS(=O)c2nc3ccccc3[nH]2)c1C` (configuration not stated), for which the “activity change, negative = cytotoxicity” value is 14.2%. `CC[C@]1(O)C[C@H]2CN(CCc3c([nH]c4ccccc34)[C@@](C(=O)OC)(c3cc4c(cc3OC)N(C=O)[C@H]3[C@@](O)(C(=O)OC)[C@H](OC(C)=O)[C@]5(CC)C=CCN6CC[C@]43[C@@H]65)C2)C1`: the “activity change, negative = cytotoxicity” value was -27.4%.
